According to PubChem BioAssay (NCATS):
Results filed as inconclusive are left out. Where a call stands in place of a potency, no number is given. Active and inactive are the calls of the source. Calls come from the whole dose curve; as a rule, active = well fitted inhibition curve with a large enough effect; inconclusive = small, poorly fitted or top-dose-only effect; inactive = flat fitted curve, though single readings scatter.

How the values were obtained:
Test in all cases: qHTS profiling for inhibitors of Plasmodium falciparum proliferation (AID 504749); note: nearly all actives have a fitted effect of over 60% in size
Conditions in all cases: P. falciparum in erythrocytes, SYBR Green DNA, 72 h; series mostly up to 28.7 µM
PAD = tested on: PAD
How it was run: (§1)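 Parasite proliferation within erythrocytes, 72 h exposure. Endpoint: SYBR Green I fluorescence after overnight lysis at room temperature. Controls: 0.29 uM artemisinin, DMSO.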

PC15 = tested on: PC15
How it was run: as §1

PC26 = tested on: PC26
How it was run: as §1

PC49 = tested on: PC49
How it was run: as §1

SC27B = tested on: SC27B
How it was run: as §1

TAB113 = tested on: TAB113
How it was run: as §1

TAB165 = tested on: TAB165
How it was run: as §1

W2 = tested on: W2
How it was run: as §1

TAB109 = tested on: TAB109
How it was run: as §1
Potency is the fitted concentration of half-maximal effect.

| SMILES | Potency (PAD) | Potency (PC15) | Potency (PC26) | Potency (PC49) | Potency (SC27B) | Potency (TAB113) | Potency (TAB165) | Potency (W2) | Potency (TAB109) |
| --- | --- | --- | --- | --- | --- | --- | --- | --- | --- |
| Cc1c(C)c2c(c(C)c1O)CC[C@@](C)(CCC[C@@H](C)CCC[C@@H](C)CCCC(C)C)O2 | inactive | inactive | inactive | inactive | inactive | inactive | inactive | inactive |  |
| CCCCCCCCCCCCCC[n+]1ccc(C)cc1 | 3.55 µM (active) | 4.47 µM (active) | 4.78 µM (active) |  | 3.98 µM (active) | 3.98 µM (active) | 3.98 µM (active) | 1.69 µM (active) | 2.24 µM (active) |
| CC(C)N=c1cc2n(-c3ccc(Cl)cc3)c3ccccc3nc-2cc1Nc1ccc(Cl)cc1 | inactive |  | inactive | inactive | inactive | inactive | inactive |  | inactive |
| CCOC(=O)C1=C(C)NC(C)=C(C(=O)OCC)C1c1ccccc1C=CC(=O)OC(C)(C)C |  | 10 µM (active) | 10.7 µM (active) |  | 11.2 µM (active) |  | 11.2 µM (active) | 6.75 µM (active) |  |
| CCN(CC)CCOc1ccc(-c2nc3cc(Cl)ccc3s2)cc1 |  |  | inactive | inactive | inactive |  |  |  |  |
| NC1C2CN(c3nc4c(cc3F)c(=O)c(C(=O)O)cn4-c3ccc(F)cc3F)CC12 (configuration not stated) |  |  | inactive |  |  |  |  | 6.75 µM (active) |  |
| COCC(=O)Nc1cc(Sc2ccccc2)ccc1N=C(NC(=O)OC)NC(=O)OC | inactive | inactive |  | inactive | inactive | inactive | inactive |  | inactive |
| O=S(=O)(O)O | inactive | inactive | inactive |  | inactive | inactive | inactive | inactive | inactive |
| CCCCC(=O)O[C@]1(C(=O)CO)[C@H](C)C[C@H]2[C@@H]3CCC4=CC(=O)C=C[C@]4(C)[C@@]3(F)[C@@H](O)C[C@@]21C |  |  |  | inactive | inactive | inactive |  | 13.5 µM (active) |  |
| CC(C)(C)C(=O)OCOC(=O)[C@@H]1N2C(=O)[C@@H](N=CN3CCCCCC3)[C@H]2SC1(C)C | inactive | inactive |  | inactive | inactive | inactive | inactive |  | inactive |
| C#C[C@]1(O)CC[C@H]2[C@@H]3CCC4=CCCC[C@@H]4[C@H]3C(=C)C[C@@]21CC |  | inactive | inactive |  |  |  |  |  |  |
| CCCCCC(CC)COC(=O)CC(C(=O)OCC(CC)CCCC)S(=O)(=O)O (configuration not stated) | inactive | inactive |  | inactive | inactive | inactive | inactive |  | inactive |
| CC(Cc1ccc(O)c(O)c1)C(C)Cc1ccc(O)c(O)c1 (configuration not stated) |  |  |  | inactive | inactive | inactive |  | 15.1 µM (active) |  |
| O=C1CSC2(CCN(CCCN3c4ccccc4Sc4ccc(Cl)cc43)CC2)N1 |  |  |  |  |  |  |  | 4.78 µM (active) |  |
| CN1C(=O)CN2CCc3ccccc3C2c2cc(Cl)ccc21 (configuration not stated) |  | inactive |  | inactive |  |  |  |  |  |
| CC1=C(/C=C/C(C)=C/C=C/C(C)=C/CO)C(C)(C)CCC1 |  |  |  |  |  | 11.2 µM (active) |  | 7.57 µM (active) |  |
